This is an account of results in PubChem BioAssay AID651558 (National Center for Advancing Translational Sciences (NCATS), 2012).

The campaign covered roughly 1,200 compounds. About 480 (40%) were called active. Inconclusive results (about 29%) are left out. Calls come from the whole dose curve; as a rule, active = well fitted inhibition curve with a large enough effect; inconclusive = small, poorly fitted or top-dose-only effect; inactive = no such curve, though single readings can be large or run the other way. The list shows a part of the results. Entries that show only a call come without a potency.
Potency is the fitted concentration of half-maximal effect.

The nature of this assay: qHTS Assay to Find Inhibitors of Chronic Active B-Cell Receptor Signaling: Hit Validation in Primary Screen. Note: nearly all actives have a fitted effect of over 75% in size. To be noted: ABC-DLBCL IkB-luc/CBR ratio luminescence, 4 h; series mostly up to 46.1 µM. The method in brief: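 TMD8 ABC-DLBCL cells carrying doxycycline-inducible IkBa-green luciferase fusion and free red luciferase, 0.5% FBS, dosed 46 uM–3 nM with doxycycline for 4 h at 37C. Green/red luminescence ratio normalized to basal and 10 uM MG-132.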
Background: Quantitative high-throughput screening tests each substance at several concentrations.
With `O=C(Oc1c(CN2CCOCC2)cc(Cl)c2cccnc12)c1cccs1`, the Potency entry is “inactive”.

As to `Cc1cc2c(cc(C(=O)OCC(=O)NCc3cccs3)n2C(C)C)o1`, the Potency was 8.2 µM (active).

As for `CCN(CC(=O)Nc1cc(Cl)ccc1C)C(=O)C1CC1`, the Potency entry is “inactive”.

For `COc1cc(NC(=O)COC(=O)Cc2ccc(-c3ccccc3)cc2)cc(OC)c1`, the Potency result is “inactive”.

As for `Cc1ccc(C)c(/C=N/NC(=S)NC(C)C)c1`, the Potency entry is “inactive”.

With `CC1=C/C(=N\NC(=S)NCc2ccccc2)CC1`, the Potency result was “inactive”.

As for `CCOc1ccc2[nH]c(C(=O)N/N=C/c3ccc(OC)cc3)cc2c1`, the Potency was 2.91 µM (active).

Take `COc1cccc(N2CCN(C(=O)c3ccc(CS(=O)c4ccccc4C)o3)CC2)c1` (stereo not drawn): the Potency is 5.8 µM (active).

Regarding `CC(=O)Nc1ccc(S(=O)(=O)NCC(=O)OC(C)c2ccccc2Cl)cc1` (stereo not drawn), the Potency entry is “inactive”.

As for `CCN(CC)C(=S)NC(=O)c1ccc(F)cc1`, the Potency entry is “inactive”.

Regarding `O=C(NC(=S)NC1CCSC1=O)c1cccs1` (stereo not drawn), the Potency entry is “inactive”.

In the case of `COCCNC(=S)N/N=C(\C)c1ccc(Cl)c(Cl)c1Cl`, the Potency result is “inactive”.

`Cc1cc(C(=O)OCC(=O)Nc2c(Cl)cccc2Cl)c(C)o1`: the Potency entry is “inactive”.

For `Cc1ccc(Nc2nc(-c3c(C)nc4ccccn34)cs2)cc1`, the Potency is 0.259 µM (active).

On to `CCOc1ccc(NC(=S)N(CCc2c(C)[nH]c3ccccc23)Cc2cccnc2)cc1`, for which the Potency entry was “inactive”.

Consider `COc1ccccc1-c1nnc2n1N=C(c1ccc(O)c(O)c1)CS2`, for which the Potency was 0.206 µM (active).

As for `COc1ccc(CN(C)C(=O)Cn2cnc3c(NCc4ccccc4)ncnc32)cc1OC`, the Potency result was “inactive”.

As to `COC1=CC(=O)CC(C)C12Oc1c(Cl)c(OC)cc(OC)c1C2=O` (stereo not drawn), the Potency entry is “inactive”.

In the case of `COc1ccc(C2=Nn3c(nnc3-c3ccc(OC)cc3)SC2)cc1`, the Potency was 14.6 µM (active).

In the case of `Cc1cccc(NC(=O)c2ccc(C(=O)Nc3cccc(C)c3)nc2)c1`, the Potency is 10.3 µM (active).

Turning to `Oc1cccc(Nc2nc(N3CCOCC3)nc(N3CCOCC3)n2)c1`, the Potency is 8.2 µM (active).

As for `S=C(Nc1ccccn1)c1ccccn1`, the Potency result is “inactive”.

On to `COc1ccc(-c2ccc(CCC(=O)O)n2-c2ccccc2OC)cc1`, for which the Potency entry was “inactive”.

With `Cc1ccc(OCCN2C(=O)C(=O)c3cc(C)ccc32)cc1`, the Potency was 20.6 µM (active).

In the case of `CCCNc1nc(-c2ccccc2)c(C(=O)OCC)cc1C#N`, the Potency is 18.4 µM (active).

For `Cc1nc2c(-c3ccccc3)c[nH]n2c(=O)c1Cc1ccccc1`, the Potency entry is “inactive”.

For `COc1ccc(/C(C)=N/Nc2ncc(Cl)cc2Cl)c(O)c1`, the Potency result was “inactive”.

Take `CCCCC(=O)NC(=S)Nc1nnn(CCC)n1`: the Potency entry was “inactive”.

For the compound `CCc1ccc(NC(=O)C(C)OC(=O)/C=C/c2ccc(O)c(OC)c2)cc1` (stereo not drawn), the Potency was 20.6 µM (active).

Take `OC[C@H]1O[C@@H](n2cnc3c(NC4CCCC4)ncnc32)[C@H](O)[C@@H]1O`: the Potency is 1.84 µM (active).

For `COc1cc2c(cc1OC)C(/C(C#N)=N\O)=NC(C)(C)C2`, the Potency result was “inactive”.

Regarding `COc1cc2cnc(-c3ccccc3)cc2cc1OC`, the Potency is 20.6 µM (active).

Consider `CNC(=S)N/N=C1\C(=O)c2cccc3cccc1c23`, for which the Potency is 18.4 µM (active).

With `Cc1cc(C)c2nc3sc(C(=O)N4CCOCC4)c(N)c3cc2c1`, the Potency was 1.46 µM (active).

For the compound `CCN(CC)c1ccc2c(c1)OC(N)=C(C#N)C2c1cccnc1` (stereo not drawn), the Potency is 1.03 µM (active).

Take `CCOC(=O)C1=C(C)c2ccccc2N(C(=O)OC)C1(C)C(=O)OCC` (stereo not drawn): the Potency result is “inactive”.

Consider `Cc1ccc2c(c1)C(=O)C(=O)N2CCOc1ccccc1`, for which the Potency is 20.6 µM (active).

As for `Oc1ccc(CNc2ccccc2F)c2cccnc12`, the Potency result is “inactive”.

With `CCCC(=O)Nc1ccc(C(=O)N/N=C/c2cccnc2)cc1`, the Potency result was “inactive”.

As for `O=S(=O)(Nc1cccc2cccnc12)c1ccccc1`, the Potency is 13 µM (active).

Turning to `COc1ccc(OCC(O)CN2CCN(c3ccccc3)CC2)cc1` (stereo not drawn), the Potency entry is “inactive”.

For the compound `COc1ccc(NS(=O)(=O)c2cc(NC(=O)CNC(=O)c3cccc(OC)c3)ccc2C)cc1`, the Potency entry is “inactive”.

In the case of `O=C(O)CCCCCCCCc1cn(Cc2ccc(C(=O)c3ccccc3)cc2)nn1`, the Potency result was “inactive”.

As for `CCc1ccc(CCC(=O)Nc2sc3c(c2C#N)CCCC3)o1`, the Potency is 5.8 µM (active).

Turning to `COc1cccc(Nc2sc(C(=O)c3ccc(Cl)cc3)c(N)c2C(=O)NCc2ccc(C)cc2)c1`, the Potency was 1.3 µM (active).

As to `COc1cccc(-c2nnc(SCC(=O)Nc3cc(C)on3)o2)c1`, the Potency result was “inactive”.

Turning to `NC(=S)N/N=C\c1ccc(-c2cccc(Cl)c2Cl)o1`, the Potency result is “inactive”.

Turning to `Cc1cc(Cl)ccc1OCCCC(=O)NO`, the Potency is 16.4 µM (active).

For the compound `COc1cc(/C=C/c2ccc3cccc(O)c3n2)cc(OC)c1OC`, the Potency is 18.4 µM (active).

As to `CCOC(=O)Cc1csc(NC(=S)NC(=O)c2ccccc2)n1`, the Potency result was “inactive”.

Consider `Clc1ccc2nc(-c3ccccc3)nc(C(Cl)Cl)c2c1`, for which the Potency is 4.61 µM (active).

Turning to `COC(=O)c1ccc(C)c(NS(=O)(=O)c2ccc(OC)cc2)c1`, the Potency is 1.84 µM (active).

Take `CNC(=S)N/N=C(\C)c1ccc(Cl)c(Cl)c1`: the Potency entry was “inactive”.

Consider `C#CCOc1ccc(C2C3=C(COC3=O)Nc3cc4c(cc32)OCO4)cc1OC` (stereo not drawn), for which the Potency was 0.146 µM (active).

Regarding `CC/C(=N/Nc1ccc(Cl)cc1)c1cnnc(SC)n1`, the Potency result is “inactive”.

Turning to `CCOc1cc(Br)c(C=O)cc1OCC`, the Potency was 6.51 µM (active).

In the case of `Cc1cc(C)cc(N2CC(O)=C(c3nc4ccccc4c(=O)[nH]3)C2=N)c1`, the Potency entry is “inactive”.

As for `CCCOc1ccccc1C1CC(=O)Nc2cc3c(cc21)OCO3` (stereo not drawn), the Potency is 6.51 µM (active).

Consider `COc1cc(/C=N/N(C)c2ccccc2)ccc1O`, for which the Potency entry was “inactive”.

With `CCc1nnc(NC(=O)CSc2nnc(-c3ccccc3NC(=O)c3ccccc3)o2)s1`, the Potency result is “inactive”.

With `Oc1ccccc1-n1c(-c2ccccc2)ccc1-c1ccccc1`, the Potency entry was “inactive”.

As for `CCOc1cc(C(=O)N/N=C(\C)Cc2ccc(OC)cc2)cc(OCC)c1OCC`, the Potency result is “inactive”.

In the case of `O=C(COC(=O)Cc1ccc(-c2ccccc2)cc1)NCc1ccccc1`, the Potency entry is “inactive”.
